An excerpt weighted towards active compounds, which were near 4.8% of everything screened.
DAX1 inh-1: NR0B1 (DAX1) inhibition. P51843. HEK293 Gal4-DAX1 luciferase reporter, luminescence. inhibition, % at 6.75 µM. hit rate 0.99% among 340,000;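 active = inhibition above the mean over all tested compounds plus 3 SD, cut at about 4.2% in these data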;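 note: 0% = DAX1-transfected cells with DMSO and 100% = empty-vector control cells with DMSO; inhibition shows as a rise in luminescence from relieved DAX1 repression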
Target sequence (P51843 207-470 limits assumed): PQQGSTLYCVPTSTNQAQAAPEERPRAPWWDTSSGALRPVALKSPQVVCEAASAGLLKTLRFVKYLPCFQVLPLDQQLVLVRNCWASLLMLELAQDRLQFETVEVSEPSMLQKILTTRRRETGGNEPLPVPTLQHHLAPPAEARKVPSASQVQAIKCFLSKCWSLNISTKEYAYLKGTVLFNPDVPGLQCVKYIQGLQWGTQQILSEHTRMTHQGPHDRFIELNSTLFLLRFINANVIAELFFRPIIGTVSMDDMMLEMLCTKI
DAX1 inh-2: inhibitors of DAX1 repression of SF-1 activated StAR promoter. HEK293T StAR-luciferase reporter, SF-1/DAX-1 repression relief. inhibition, % at 6.8 µM. hit rate 1.1% among 370,000. AID 652010;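 active = inhibition above the mean over all tested compounds plus 3 SD, cut at about 3.6% in these data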;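 note: 0% = DAX-1 cells with DMSO and 100% = cells lacking DAX-1 with DMSO; higher inhibition means more luminescence from relief of DAX-1 repression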
hgDAF-12 ag: hgDAF-12 agonism, primary luciferase screen; HEK293 GAL4-hgDAF12 UAS-luciferase reporter, agonist luminescence; normalized to butyrate control; activation, % at 6.8 µM; hit rate 1.8% among 370,000; AID 687014;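 active = activation above a cutoff set at the mean of all screened compounds plus 3 SD, cut at about 10% in these data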;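 note: 0% = DMSO wells and 100% = sodium butyrate wells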
hcDAF-12 act: H. contortus DAF-12 activation, primary screen; HEK293 hcDAF-12 lit1-tk-luc reporter, luminescence; 0% DMSO, 100% Δ7-dafachronic acid; activation, % at 6.8 µM; hit rate 1.4% among 370,000; AID 652067;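 active = activation above the mean of all tested compounds plus 3 SD, cut at about 5.5% in these data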;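 note: 100% = response to 3 µM Δ7-dafachronic acid high control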
SMARCA2 act: increases SMARCA2 function in MMTV reporter cells; MG213 cells, MMTV-luciferase reporter, dexamethasone, overnight; activation, % at 9.1 µM; hit rate 1% among 370,000; in the data active = activation above about 7.8%;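 note: 0% = vehicle wells and 100% = reference activator wells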
ssDAF12 agonist: activators of S. stercoralis DAF-12 nuclear receptor; hit rate 1% among 370,000; HEK293 ssDAF-12/GRIP1 lit1-tk-luc reporter, luminescence; % of 3 µM dafachronic acid response; AID 652126; activation, % at 6.8 µM;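 active = activation above the mean over all tested compounds plus 3 SD, cut at about 0.9% in these data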;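 note: 0% = DMSO-only wells and 100% = 3 µM delta7-dafachronic acid wells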
* hit, by the source's call; · = not tested or not shown.

SMILES | DAX1 inh-1 | DAX1 inh-2 | hgDAF-12 ag | hcDAF-12 act | SMARCA2 act | ssDAF12 agonist
O=C(NCCc1ccccc1)C1CCC(Cn2c(=O)c3ccccc3n(Cc3cccc(Cl)c3)c2=O)CC1 (stereo unspecified) | 6.0* | 0 | 4 | 2 | -4 | 0
CCOC(=O)/C(=C\c1c[nH]c2ccccc12)NC(C)=O | 0 | 0 | -3 | 3 | -2 | 1.4*
CCOc1ccc(S(=O)(=O)Nc2cccc(C(=O)NCC(c3ccccc3)N(C)C)c2)cc1 (stereo unspecified) | 1 | 3.6* | 3 | -1 | 3 | -1
O=C(Nc1cccc(C(F)(F)F)c1)OCCCN1CCC2(CCC(c3ccccc3)CC2)C1=O (stereo unspecified) | · | -1 | 1 | -1 | -3 | -1
C#CCNC(=O)C[C@@H]1C[C@]2(C(=O)OCC)CCC3=C2N(CCC3)C1=O | · | 1 | 4 | -1 | -1 | -1
CC(C)CCSc1nc2ccccc2[nH]1 | 4 | 2 | 13* | 1 | 5 | -1
O=C(CSc1nc2cc(Cl)ccc2s1)c1cc2ccccc2o1 | 0 | 1 | 3 | 2 | -3 | 3.4*
CCCCN1C(=O)N(c2ccc(Cl)cc2)C(C)(O)CC1(C)C (stereo unspecified) | 4.5* | 0 | 0 | 0 | -2 | -2
COCCN(CC1CCCN(C2Cc3ccccc3C2)C1)C(=O)c1cccs1 (stereo unspecified) | 0 | 1 | 0 | 4 | 4 | -1
O=C(O)c1ccc(-c2nnc(-c3ccccc3)o2)cc1 | 2 | 1 | 8 | 5 | 5 | 1.0*
COC(=O)C(C[N+](=O)[O-])C1=C(O)CC(C)(C)CC1=O (stereo unspecified) | · | 0 | -3 | -2 | -2 | -1
Cc1ccc(NC(=O)c2ccc(OC(=O)COc3ccc(Cl)cc3C)cc2)cc1 | 1 | 3.9* | 13* | 6.1* | 3 | 0
CC(=O)c1sc(NC(=O)c2cc(=O)c3ccccc3o2)nc1C | 1 | 2 | 5 | 3 | 3 | 0
CCCCN1CCN(C(=O)Cn2c(=O)c3ccccc3n(CC)c2=O)CC1 | · | 1 | -2 | -1 | -3 | -2
CCNC(=S)N/N=C/c1c(C)nn(-c2cccc(Cl)c2)c1Cl | -1 | 0 | 1 | 0 | -1 | -1
Cc1ccc(C2CCC3(CCC(=O)N3CCO)CC2)cc1 (stereo unspecified) | · | 0 | -3 | -2 | -4 | -1
Cc1ccc(-n2c(COc3cccc(C)c3)n[nH]c2=S)cc1 | 4.8* | 1 | -1 | -2 | -2 | -1
C[C@@H](C(=O)Nc1nccs1)N1C(=O)C2CC=CCC2C1=O (stereo partly specified) | 4.8* | 1 | -1 | 0 | -4 | -1
O=[N+]([O-])c1cc(C=Nc2ccc3ccccc3c2)ccc1Br | 1 | 1 | 5 | 2 | 4 | 1.2*
CCC(=O)N1N=C(c2ccc(Cl)cc2)CC1c1ccco1 (stereo unspecified) | 5.8* | 0 | 1 | -1 | -2 | -2
S=c1[nH]nc(-c2cc(-c3ccccc3)n[nH]2)n1/N=C/c1ccccc1 | 7.3* | 1 | 4 | -1 | 4 | -1
CN(C(=O)[C@H]1O[C@@H](n2cnc(C(N)=O)n2)[C@H](O)[C@@H]1O)c1ccccc1 | · | 0 | 0 | -1 | 1 | -1
Cc1ccc(CSc2nnc(-c3cc(-c4ccc(C)cc4)n[nH]3)n2N)cc1 | · | 0 | -1 | -2 | -3 | -1
Cc1ccc(-c2nnn(CC(=O)N(CC(=O)NC3CCCCC3)c3cccc(F)c3)n2)o1 | -1 | 0 | 0 | -1 | 0 | -1
CCOC(=O)[C@]12CCCC=C1N(Cc1ccc(OC)cc1)C(=O)[C@@H]2CC(=O)NCCc1ccccc1OC | · | -3 | -2 | -2 | -4 | -1
SMILES | DAX1 inh-1 | DAX1 inh-2 | hgDAF-12 ag | hcDAF-12 act | SMARCA2 act | ssDAF12 agonist
Cc1nn(-c2ccccc2)c(/N=C/c2ccc(O)cc2)c1-c1ccccc1 | 0 | -5 | 9 | 1 | -1 | 1.0*
CCNC(=S)N/N=C/c1cc(C)n(-c2ccc(Cl)cc2)c1C | 0 | 1 | 11* | 2 | 6 | -1
COC(=O)c1cc2c(c3c4cc(OC)ccc4n(S(=O)(=O)c4ccc(OC)cc4)c13)C(=O)N(Cc1ccc(N(C)C)cc1)C2 | · | 0 | 2 | 0 | -2 | -1
CCN1C(=O)/C(=C/C=C2/CCCN2C)OC1=S | 0 | 1 | 13* | 1 | 2 | -1
O=c1c2ccccc2nnn1CSc1nc2ccccc2[nH]1 | 3 | 2 | 11* | 0 | 14* | -1
O=c1[nH]nc(Cc2ccc(-c3ccccc3Cl)o2)c2ccccc12 | 0 | 0 | 2 | 0 | -1 | 1.4*
CC1=NN(C(=O)c2ccccc2F)C(O)(c2ccc(Cl)cc2)C1 (stereo unspecified) | 6.2* | 1 | 6 | 2 | 3 | -1
COC(=O)[C@]12C[C@H](CC(=O)N3CCN(C(=O)c4ccco4)CC3)C(=O)N(Cc3ccccc3)C1=C[C@H](C(C)(C)C)O[C@@H]2C | · | 1 | 0 | -2 | -1 | -1
C=CCN=C1NC(c2ccccc2C(F)(F)F)C(C(=O)OC)=C(C)N1Cc1cccc(C(F)(F)F)c1 (stereo unspecified) | · | 0 | 0 | 0 | -1 | -2
CCCCN1CN2CCc3ccccc3C2CS1(=O)=O (stereo unspecified) | · | 1 | 0 | -5 | -3 | -1
O=C(N/N=C/c1ccc(F)cc1)c1ccccc1 | 5.2* | 3 | 13* | 3 | 3 | 0
OC(c1ccccc1)(c1ccccc1)C1CCN(CCCOc2ccc(OC(F)(F)F)cc2)CC1 | · | 0 | 2 | 2 | -3 | -1
CCc1ccc(-c2nc(CCl)cs2)cc1 | 1 | 3 | 12* | 6 | 4 | 0
CC1=[N+](CC(=O)c2ccccc2)CCn2cccc21 | · | 2 | 9 | 4 | -2 | 1.0*
O=C(Nc1ccc(F)cc1)OCc1cn(Cc2ccccc2F)nn1 | · | -1 | 3 | -1 | -2 | -1
O=C(C1CCN(c2ncnc3c2sc2cccc(F)c23)CC1)N1CCN(Cc2ccccc2)CC1 | · | -1 | -3 | 1 | -2 | -1
CC1(C)CC2CN(Cc3ccccc3)S(=O)(=O)N2C1 (stereo unspecified) | · | · | 2 | 2 | · | -1
Cc1ccc(C(=O)Nc2ccc(Nc3ccccc3)cc2)c(Cl)c1 | -1 | 0 | 1 | -2 | 1 | 2.0*
CCC(C)n1c(=S)[nH]c2c(sc3ccc([N+](=O)[O-])cc32)c1=O (stereo unspecified) | 0 | 0 | 0 | -1 | 0 | 3.4*
O=C1c2ccccc2NC(c2cccs2)N1O (stereo unspecified) | 5.7* | 3.7* | 1 | 1 | 1 | -1
CC(=O)c1ccc(N2Cc3ccccc3/C2=N\C(=O)Nc2ccc(Cl)cc2)cc1 | 2 | 1 | 12* | 2 | 4 | 1
CCOC(=O)[C@]12CCCCC/C=C\1N(Cc1ccc(OC)cc1)C(=O)[C@H]2CC(=O)NCCCCc1ccccc1 | · | 0 | 2 | -3 | -1 | -2
COC(=O)c1nc(-c2ccc(C)cc2)oc1N(C)C | 1 | -1 | 2 | 5 | -1 | 1.0*
